Assay outcomes: PubChem, National Center for Advancing Translational Sciences (NCATS)
Most compounds without a hit are left out; they make up all but 8% or so of the library.
Marburg entry inh: blocks Marburg virus binding to or entry into cells | Marburg virus pseudotyped entry inhibition, cell reporter | Potency, µM (top dose mostly 37.8 µM), for inactives: at the highest dose activity change, negative = inhibition, actives largely listed as inhibitors | 300,000 tested, 1.8% active; calls by dose curve; tested in HEK293 cells; further: potency means the concentration at half of the fitted maximal effect; on the % scale 0 is the no-effect control and ±100 the full control effect
FMDV antiviral: foot and mouth disease virus antiviral activity. FMDV antiviral cell-based qHTS. Potency, µM (doses to about 57.9 µM), inactives show at the highest dose activity change, negative = inhibition, hits mostly inhibitors. 410,000 tested, 1.2% active; calls by dose curve; tested in HEK293T cells; further: read-out not given here; potency means the concentration at half of the fitted maximal effect; on the % scale 0 is the no-effect control and ±100 the full control effect; nearly all actives have a fitted effect of over 45% in size
Lassa entry inh: blocks Lassa virus binding to or entry into cells; AID 540256; 300,000 tested, 1.2% active; Potency, µM (top dose mostly 37.9 µM), for inactives: at the highest dose activity change, negative = inhibition, actives largely listed as inhibitors; Lassa virus pseudotype entry inhibition, cell reporter; calls by dose curve; tested in HEK293 cells; further: potency means the concentration at half of the fitted maximal effect; on the % scale 0 is the no-effect control and ±100 the full control effect; nearly all actives have a fitted effect of over 50% in size
HCMV antiviral: human cytomegalovirus inhibition; 410,000 tested, 4.5% active; HFF cells, HCMV-luciferase reporter, 72 h; hits give low values; AID 1259415; activity change, negative = inhibition, % at 57.5 µM; in the data active means activity change below about -60%; inconclusive means no clear call, values can overlap the other calls; inactive means above about -39%; further: on the % scale 0 is the no-effect control and ±100 the full control effect
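Human foreskin fibroblasts infected with luciferase-reporter HCMV at MOI 1 PFU/cell, compounds at two doses. Luciferase measured 72 h post infection; normalized to buffer-only basal and Salinomycin (10uM) controls.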
SARS PLP yeast: inhibitors of SARS-CoV papain-like protease in yeast | S. cerevisiae expressing SARS-CoV PLpro, growth rescue | Potency, µM (highest dose often 32.9 µM), for the others: top-dose activity, positive = growth rescue, most hits filed as activators | AID 485353 | 330,000 tested, 0.19% active; calls by dose curve; further: potency means the concentration at half of the fitted maximal effect; 0% is about no effect; nearly all actives have a fitted effect of over 55% in size
HCV inhibitor: HCV inhibition. Huh7.5.1 HCVcc-Cre infection, luciferase reporter, 44 h. Potency, µM (series often up to 41.8 µM), without a hit: top-dose activity change, negative = inhibition, hits mostly inhibitors. 340,000 tested, 3.4% active; active means well fitted inhibition curve with a large enough effect; inconclusive means small, poorly fitted or top-dose-only effect, or another doubt; inactive means no such curve, though single readings can be large or run the other way; further: potency means the concentration at half of the fitted maximal effect; on the % scale 0 is the no-effect control and ±100 the full control effect
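Reporter virus HCVcc-Cre (~0.5 moi) infects cells exposed to compound; seeding density 1,000 cells/well with 4 h settling beforehand. Luminescence, 15 sec read, taken 44 h post-infection following a 15 min RT substrate incubation.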
* = called active by the depositor; ? = inconclusive; nt = not tested or not shown; ! = not confirmed by another sample; [ ] = remark or other dose.

SMILES | Marburg entry inh | FMDV antiviral | Lassa entry inh | HCMV antiviral | SARS PLP yeast | HCV inhibitor
Cc1ccc(C2=NN(C(=O)CCC(=O)O)C(c3cn(-c4ccccc4)nc3-c3ccc(C)cc3)C2)cc1 (stereo not drawn) | nt | -24% | nt | -60* | -1% | 0%
C#CCOc1ccccc1/C=N/NC(=O)c1ccccc1OCc1ccccc1 | nt | 18µM* | nt | ? | -2% | ?
COc1cc(OC)c(OC)cc1/C=C1\CC(C)C/C(=C\c2cc(OC)c(OC)cc2OC)C1=O (stereo not drawn) | nt | 13µM* | nt | -99* | -2% | ?
COc1ccc(NC(=O)C#Cc2ccccc2)cc1OC | ? | 12% | -9%[46.1 µM] | -88* | -8% | ?
CC(=O)O[C@H]1Cc2ccccc2N(C(N)=O)c2ccccc21 | -11% | nt | ? | nt | nt | nt
CCOC(=O)c1c(C)[nH]c(C)c1C(=O)COC(=O)/C=C/c1ccc(OC(F)F)cc1 | ? | ? | 11µM* | -4 | -45% | 32µM*
COc1ccc(S(=O)(=O)Nc2ccc(F)cc2)cc1N(C)S(=O)(=O)c1ccc(Cl)cc1 | 21µM* | nt | ? | -72* | ? | ?
CCCNC(=O)C1(C)CCCN(C(=O)COc2ccc(Cl)cc2Cl)C1 (stereo not drawn) | nt | -25% | nt | -100* | nt | nt
CCc1nn(CCCC(=O)NCc2ccccc2Br)c(=O)c2cc3occc3n12 | 0%[46.1 µM] | -13% | nt | -68*! | -12% | 38%
CCCNC(=O)c1oc2ccc3c(c2c1C)C=CC(C)(C)O3 | ? | 33% | -7% | -61* | 0% | ?
O=C(CN1c2cccc3cccc(c23)S1(=O)=O)NC1CCCCC1 | nt | -13% | nt | -17 | -1% | ?
Cc1nc2c(C(=O)NCCc3ccc(Cl)cc3)c[nH]n2c(=O)c1Cc1ccc(Cl)cc1 | -2%[46.1 µM] | -18% | 0%[46.1 µM] | 40 | nt | nt
Cn1cc(S(=O)(=O)N2CCc3ccccc32)cc1C(=O)Nc1ccc(C(F)(F)F)cc1 | nt | -26% | 9%[46.1 µM] | -10 | nt | nt
Clc1ccc(NCc2nnc3n2CCCCC3)cc1 | -8% | -15% | 3% | -99* | 5% | 6%
C[C@@H](C(=O)NCCc1ccccc1F)N1C(=O)N2CCc3c([nH]c4ccccc34)[C@@]2(C)C1=O | nt | 0% | nt | 5 | -28% | 6.3µM*
COc1cccc(CN(C)C(=O)CCN(c2ccccc2)S(=O)(=O)c2ccc(C)cc2)c1OC | ? | -28% | ? | -32 | -2% | 11µM*
O=C(N/N=C/c1ccccc1C(=O)O)c1ccc(COc2cccc3cccnc23)cc1 | ? | 14% | 20% | -7 | -1% | 3%
Cc1ccccc1Nc1nnc(-c2ccc(C(=O)NCCO)cc2)c2ccccc12 | nt | 29% | nt | -31 | 2% | 1%
COc1ccccc1N(C)S(=O)(=O)c1ccc(C(=O)NCCc2ccc(F)cc2)cc1 | -14% | -21% | ? | -33 | -4% | ?
CCC(CC)COC(=O)C1=C(C)NC(=O)NC1c1ccc(N(C)C)cc1 (stereo not drawn) | nt | ? | nt | ? | -10% | ?
O=C(NC1CCCCC1)c1ccccc1NC(=S)NC(=O)C1CCC1 | ? | -18% | 3% | -62* | 24% | 3%
CC(Oc1ccc(Cl)cc1Cl)C(=O)NNC(=O)c1ccncc1 (stereo not drawn) | 6% | 11% | 5%[46.1 µM] | 3 | 2% | 3%
COC(=O)Cc1[nH]nc2c1C(c1cc(OC)c(OC)c(OC)c1)C(C#N)=C(N)O2 (stereo not drawn) | nt | -24% | nt | -7 | -1% | 11%
Cc1noc(C)c1C(=O)NCCc1ccc(Cl)cc1 | 5% | 6% | 12% | -15 | 1% | 13%
O=[N+]([O-])c1cccc(/C=C/c2ccccn2)c1 | nt | 32% | nt | 49 | -1% | 13µM*
SMILES | Marburg entry inh | FMDV antiviral | Lassa entry inh | HCMV antiviral | SARS PLP yeast | HCV inhibitor
O=C(O)c1ccc(N=Cc2c(O)ccc3ccccc23)cc1 | ? | -5% | -3%[46.1 µM] | 15 | 12% | -8%
C[C@H](CO)N1C[C@H](C)[C@@H](CN(C)CC2CC2)Oc2c(NC(=O)Cc3ccccc3)cccc2C1=O | nt | 36% | nt | ? | -3% | 3.2µM*
COc1cc(NC(=O)CCc2c(C)nc3cc(-c4ccccc4)nn3c2C)cc(OC)c1OC | -12%[46.1 µM] | -22% | 14%[46.1 µM] | -104* | nt | nt
C=C1C[C@H](OC(=O)C(C)(O)CCl)C2C(=C)C(=O)O[C@@H]2C2C1C[C@H](O)[C@]2(O)CCl (stereo partly drawn) | nt | -2% | nt | nt | nt | nt
O=C(Sc1cccc2cccnc12)c1ccccc1Br | nt | nt | nt | -97* | -51% | nt
COc1ccccc1CNC(=O)c1ccc2nc3[nH]c4ccccc4c3nc2c1 | ? | 33% | ? | -86* | 10% | ?
COc1cccc(OCC(Cn2c(C)nc3ccccc32)OC(C)=O)c1 (stereo not drawn) | ? | -23% | ? | -70* | 0% | ?
CCN(CC)CCNC(=O)c1cnn(-c2ncc3c(n2)-c2ccc(OC)cc2CC3)c1C | nt | -18% | nt | nt | nt | nt
CCN(CC)S(=O)(=O)c1ccc2[nH]c(=O)c3ccccc3c2c1 | nt | -3% | nt | 10 | 12% | 12%
COc1ccc(CN2CCOc3ccc(CN4CCCCC4CO)cc3C2)c(OC)c1 (stereo not drawn) | nt | -2% | nt | nt | nt | nt
N/C(CCCN1CCCCC1)=N\O | 4% | nt | nt | nt | nt | nt
O=C(CCCCn1c(=O)c2ccccc2n(Cc2ccc(Cl)cc2)c1=O)NCc1ccco1 | ? | ? | ? | 42 | 7% | 13µM*!
COc1cc(-c2nc(Cn3nnc(C(=O)Nc4cc(C)cc(C)c4)c3C)c(C)o2)cc(OC)c1OC | ? | -19% | ? | 13 | nt | nt
Cn1c2ccccc2c(=O)c2cc(C#CC3(O)CCCCC3)ccc21 | nt | 25µM* | nt | -2 | 4% | 14%
CC(NCc1ccc(OCc2ccc(Cl)cc2)cc1)C(O)c1ccccc1 (stereo not drawn) | 13µM* | -25% | ? | -28 | 0% | 10µM*
Cc1ccc(NC(=O)CCCN2C(=O)c3cccc4cccc(c34)C2=O)cc1 | -20% | ? | ? | -73* | 14% | ?
Cc1noc(C)c1NC(=O)N(C)C[C@H]1Oc2c(NC(=O)C3CCCCC3)cccc2C(=O)N([C@H](C)CO)C[C@@H]1C | nt | 38% | nt | -3 | -5% | 4µM*
CCOC(=O)N1CCC(n2c(=S)[nH]c3cc(OCC)c(OCC)cc3c2=O)CC1 | ? | -9% | -12% | -77* | 4% | -29%
CC(C)OCCCn1c(=S)[nH]c2ccc(N3CCOCC3)cc2c1=O | ? | ? | 5.8µM* | -22 | 4% | ?
CC(=NNC(=O)c1ccncc1)c1ccc(O)cc1O | ? | 10% | ? | -37 | nt | 11µM*
